Activity calls are given as the source filed them. How the source made its calls: active means hit-call score of the fitted dose curve at least 0.9, where 1 is the maximum; inactive means score below 0.9.

Chain of Transcription factor E2F1 (Homo sapiens) (Q01094 whole entry, looked up): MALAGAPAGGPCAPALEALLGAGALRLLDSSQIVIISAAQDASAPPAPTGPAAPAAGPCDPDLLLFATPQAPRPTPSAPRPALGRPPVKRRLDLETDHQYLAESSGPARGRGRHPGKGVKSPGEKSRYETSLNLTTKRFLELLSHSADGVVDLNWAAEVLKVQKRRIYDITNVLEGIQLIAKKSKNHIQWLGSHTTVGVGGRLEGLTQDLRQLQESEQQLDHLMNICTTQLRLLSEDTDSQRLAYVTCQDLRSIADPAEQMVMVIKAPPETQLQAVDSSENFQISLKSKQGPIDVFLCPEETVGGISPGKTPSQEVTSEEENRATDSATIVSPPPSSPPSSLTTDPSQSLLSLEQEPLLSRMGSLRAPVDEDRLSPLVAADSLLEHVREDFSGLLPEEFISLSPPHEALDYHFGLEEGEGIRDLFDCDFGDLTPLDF

Test system in one experiment: not listed separately
The experiment can be described thus: ATG_BRE_CIS: Attagene CIS-FACTORIAL HepG2 Assay for human Bone Morphogenetic Protein (BMP) Response Element (BRE) (AID 2282933). To be noted: HepG2 BMP response element reporter, Attagene transcription factor profiling; actives raise or lower the signal. The method in brief: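 A HepG2 multiplex reporter system measured inducible reporter mRNA 24 h post-dosing. Detection: RT-PCR, 6-FAM primer extension, HpaI digestion, capillary electrophoresis. Activity fitted bidirectionally relative to DMSO.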
With `Nc1c(Oc2ccccc2)cc(O)c2c1C(=O)c1ccccc1C2=O`, the AC50 (as a rule, the midpoint of the concentration-response curve, whichever way the signal moves) was 13.2 µM (active).

In the case of `C=CCN=C=S`, the result was inactive.

Take `C[C@]12CC[C@@H](O)C[C@@H]1CC[C@@H]1[C@@H]2CC[C@]2(C)C(=O)CC[C@@H]12`: the call was inactive.

Turning to `C#CCOC(=O)/C=C(C)/C=C/CC(C)CCCC(C)C` (stereo not given), the result was inactive.

With `C=C(C)[C@@H]1CC=C(C=O)CC1`, the result was inactive.

As to `CN(C)[C@@H]1C(=O)C(C(N)=O)=C(O)[C@@]2(O)C(=O)C3=C(O)c4c(O)ccc(Cl)c4[C@@](C)(O)[C@H]3C[C@@H]12`, the AC50 is 30.3 µM (active).

For `Cc1cc(C)cc(C)c1`, the outcome was inactive.

`O=c1[nH]c2ccccc2n1C1CCN(CCCC(c2ccc(F)cc2)c2ccc(F)cc2)CC1`: the compound was classed as inactive.

As for `C=CCCl`, the outcome was inactive.

As to `C1CN2CCN1CC2`, the call was inactive.

For `COCC(=O)N(c1c(C)cccc1C)[C@H](C)C(=O)OC`, the result was inactive.

As to `CCCSP(=S)(OCC)Oc1ccc(SC)cc1` (stereo not given), the result was inactive.

As for `CCOc1ccc(N)cc1`, the compound was classed as inactive.

Take `COc1ccc([N+](=O)[O-])cc1O`: the call was inactive.

Take `OC(Cc1ccccc1Cl)(Cn1[nH]cnc1=S)C1(Cl)CC1` (stereo not given): the call was inactive.

In the case of `CC(C)(C)c1ccccc1O`, the call was inactive.

As to `CC(C)[N+](=O)[O-]`, the result was inactive.

As for `CCCCCCCCCCCCc1cccc(S(=O)(=O)O)c1`, the compound was classed as inactive.

In the case of `O=C(CCl)Nc1ccccc1`, the AC50 was 5.35 µM (active).

On to `CC(C=O)Cc1ccc2c(c1)OCO2` (stereo not given), for which the call was inactive.

On to `BrCCCCBr`, for which the outcome was inactive.

For the compound `CC(C)O.CC(C)O.OCCN(CCO)CCO.OCCN(CCO)CCO.[Ti]`, the AC50 was 6.97 µM (active).

On to `CCCCOC(C)=O`, for which the outcome was inactive.

With `Cc1ccc(OP(=O)(Oc2ccc(C)cc2C)Oc2ccc(C)cc2C)c(C)c1`, the compound was classed as inactive.

In the case of `CC(C)(C)c1ccc(CCOc2ncnc3ccccc23)cc1`, the compound was called inactive.

For the compound `CCOc1cc(C=O)ccc1O`, the call was inactive.

With `Clc1cc(C(Cl)(Cl)Cl)cnc1Cl`, the outcome was inactive.

For `CCCCS(=O)(=O)Cl`, the compound was called inactive.

As for `N#Cc1ccccc1N`, the result was inactive.

Turning to `OCCN(CCO)CCO`, the result was inactive.

In the case of `BrCC(Br)c1ccccc1` (stereo not given), the call was inactive.

As for `C=CC(Cl)CCl` (stereo not given), the compound was called inactive.

Regarding `O=[N+]([O-])c1ccc(Cl)c([N+](=O)[O-])c1`, the compound was classed as inactive.

As for `CCC(C)(C#N)N=NC(C)(C#N)CC` (stereo not given), the result was inactive.

Regarding `CC(C)(C1CCC(O)CC1)C1CCC(O)CC1` (stereo not given), the compound was classed as inactive.

With `C=CC(=O)NC(C)(C)CC(C)=O`, the outcome was inactive.

With `Cc1cc(SCc2sc(-c3ccc(C(F)(F)F)c(F)c3)nc2C)ccc1OCC(=O)O`, the outcome was inactive.

`c1ccc2sc(SNC3CCCCC3)nc2c1`: the compound was called inactive.

As for `CCOC(=O)C(SP(=S)(OC)OC)c1ccccc1` (stereo not given), the outcome was inactive.

On to `c1csc(-c2ccc(-c3cccs3)s2)c1`, for which the outcome was inactive.

In the next experiment the target is Retinoic acid receptor alpha (Homo sapiens) (UniProt P10276). The experiment can be described thus: ATG_DR5_RAR_CIS: Attagene CIS-FACTORIAL HepG2 Assay for human Retinoic Acid Receptor Alpha (RARE), DR5 submotif (AID 2282934). To be noted: HepG2 Attagene cis-factorial RARE DR5 reporter, mRNA; actives raise or lower the signal. The method in brief: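 Endpoint fitted in both directions relative to DMSO as negative control. It reflects DR5 cis-element reporter mRNA induction in transiently transfected HepG2 cells, measured 24 h after dosing through RT-PCR and fluorescent capillary electrophoresis.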
Chain of Retinoic acid receptor alpha (Homo sapiens) (P10276 whole entry, looked up): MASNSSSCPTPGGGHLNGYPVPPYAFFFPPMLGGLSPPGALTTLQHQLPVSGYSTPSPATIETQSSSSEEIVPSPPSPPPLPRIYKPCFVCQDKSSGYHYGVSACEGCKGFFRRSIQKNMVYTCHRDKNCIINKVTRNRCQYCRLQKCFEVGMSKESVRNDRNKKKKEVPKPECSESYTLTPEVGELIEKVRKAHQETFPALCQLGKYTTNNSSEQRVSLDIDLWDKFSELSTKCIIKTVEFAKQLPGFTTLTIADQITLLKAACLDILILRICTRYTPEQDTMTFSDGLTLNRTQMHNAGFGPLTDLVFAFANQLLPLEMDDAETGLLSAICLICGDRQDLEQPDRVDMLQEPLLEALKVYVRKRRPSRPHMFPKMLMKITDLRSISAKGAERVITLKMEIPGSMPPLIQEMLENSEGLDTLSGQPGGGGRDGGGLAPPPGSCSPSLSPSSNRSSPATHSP
`Nc1c(Oc2ccccc2)cc(O)c2c1C(=O)c1ccccc1C2=O`: the compound was classed as inactive.

For `C=CCN=C=S`, the compound was classed as inactive.

Consider `C[C@]12CC[C@@H](O)C[C@@H]1CC[C@@H]1[C@@H]2CC[C@]2(C)C(=O)CC[C@@H]12`, for which the result was inactive.

Turning to `C=C(C)[C@@H]1CC=C(C=O)CC1`, the call was inactive.

As for `CN(C)[C@@H]1C(=O)C(C(N)=O)=C(O)[C@@]2(O)C(=O)C3=C(O)c4c(O)ccc(Cl)c4[C@@](C)(O)[C@H]3C[C@@H]12`, the outcome was inactive.

As to `Cc1cc(C)cc(C)c1`, the call was inactive.

For the compound `C=CCCl`, the call was inactive.

In the case of `C1CN2CCN1CC2`, the call was inactive.

With `COCC(=O)N(c1c(C)cccc1C)[C@H](C)C(=O)OC`, the result was inactive.

As to `CCCSP(=S)(OCC)Oc1ccc(SC)cc1` (stereo not given), the call was inactive.

For `CCOc1ccc(N)cc1`, the call was inactive.

As for `COc1ccc([N+](=O)[O-])cc1O`, the call was inactive.

Regarding `CC(C)[N+](=O)[O-]`, the call was inactive.

In the case of `O=C(CCl)Nc1ccccc1`, the compound was classed as inactive.

In the case of `CC(C=O)Cc1ccc2c(c1)OCO2` (stereo not given), the outcome was inactive.

Take `BrCCCCBr`: the call was inactive.

Take `CC(C)O.CC(C)O.OCCN(CCO)CCO.OCCN(CCO)CCO.[Ti]`: the result was inactive.

On to `CCCCOC(C)=O`, for which the call was inactive.

With `CC(C)(C)c1ccc(CCOc2ncnc3ccccc23)cc1`, the result was inactive.

On to `CCOc1cc(C=O)ccc1O`, for which the outcome was inactive.

Turning to `CCCCS(=O)(=O)Cl`, the compound was classed as inactive.

For `N#Cc1ccccc1N`, the call was inactive.

As for `OCCN(CCO)CCO`, the call was inactive.

On to `BrCC(Br)c1ccccc1` (stereo not given), for which the call was inactive.

For the compound `C=CC(Cl)CCl` (stereo not given), the compound was classed as inactive.

Take `O=[N+]([O-])c1ccc(Cl)c([N+](=O)[O-])c1`: the compound was classed as inactive.

As for `CCC(C)(C#N)N=NC(C)(C#N)CC` (stereo not given), the result was inactive.

For the compound `CC(C)(C1CCC(O)CC1)C1CCC(O)CC1` (stereo not given), the result was inactive.

As to `C=CC(=O)NC(C)(C)CC(C)=O`, the call was inactive.

Take `Cc1cc(SCc2sc(-c3ccc(C(F)(F)F)c(F)c3)nc2C)ccc1OCC(=O)O`: the outcome was inactive.

As to `c1ccc2sc(SNC3CCCCC3)nc2c1`, the compound was classed as inactive.

Consider `CCOC(=O)C(SP(=S)(OC)OC)c1ccccc1` (stereo not given), for which the call was inactive.

On to `c1csc(-c2ccc(-c3cccs3)s2)c1`, for which the compound was classed as inactive.

The next experiment addresses Transcription factor E2F1 (Homo sapiens) (UniProt Q01094). The experiment can be described thus: ATG_E2F_CIS: Attagene CIS-FACTORIAL HepG2 Assay for human E2F Transcription Factor 1 (AID 2282935). To be noted: HepG2 Attagene cis-reporter, E2F reporter RNA transcripts; actives raise or lower the signal. The procedure, abridged:
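First, HepG2 cells were transfected with reporter transcription units. Next, they were dosed for 24 h. Then RNA was isolated, converted to cDNA, PCR-amplified, FAM-labeled, HpaI-digested and analyzed by capillary electrophoresis.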
With `C=CCN=C=S`, the compound was called inactive.

`C#CCOC(=O)/C=C(C)/C=C/CC(C)CCCC(C)C` (stereo not given): the result was inactive.

As for `CN(C)[C@@H]1C(=O)C(C(N)=O)=C(O)[C@@]2(O)C(=O)C3=C(O)c4c(O)ccc(Cl)c4[C@@](C)(O)[C@H]3C[C@@H]12`, the call was inactive.

As for `Cc1cc(C)cc(C)c1`, the outcome was inactive.

As for `O=c1[nH]c2ccccc2n1C1CCN(CCCC(c2ccc(F)cc2)c2ccc(F)cc2)CC1`, the result was inactive.

`C=CCCl`: the compound was called inactive.

As for `CCCSP(=S)(OCC)Oc1ccc(SC)cc1` (stereo not given), the outcome was inactive.

For the compound `CCOc1ccc(N)cc1`, the compound was called inactive.

With `COc1ccc([N+](=O)[O-])cc1O`, the outcome was inactive.

As to `OC(Cc1ccccc1Cl)(Cn1[nH]cnc1=S)C1(Cl)CC1` (stereo not given), the result was inactive.

Take `CC(C)(C)c1ccccc1O`: the call was inactive.

For the compound `CC(C)[N+](=O)[O-]`, the outcome was inactive.

Regarding `CCCCCCCCCCCCc1cccc(S(=O)(=O)O)c1`, the result was inactive.

As to `O=C(CCl)Nc1ccccc1`, the AC50 is 147 µM (active).

On to `CC(C=O)Cc1ccc2c(c1)OCO2` (stereo not given), for which the compound was called inactive.

Regarding `BrCCCCBr`, the result was inactive.

Consider `CC(C)O.CC(C)O.OCCN(CCO)CCO.OCCN(CCO)CCO.[Ti]`, for which the compound was classed as inactive.

On to `CCCCOC(C)=O`, for which the compound was classed as inactive.

Turning to `Cc1ccc(OP(=O)(Oc2ccc(C)cc2C)Oc2ccc(C)cc2C)c(C)c1`, the call was inactive.

On to `CC(C)(C)c1ccc(CCOc2ncnc3ccccc23)cc1`, for which the compound was classed as inactive.

Regarding `CCOc1cc(C=O)ccc1O`, the result was inactive.

With `Clc1cc(C(Cl)(Cl)Cl)cnc1Cl`, the AC50 is 33.4 µM (active).

Consider `CCCCS(=O)(=O)Cl`, for which the call was inactive.

For `OCCN(CCO)CCO`, the result was inactive.

As for `BrCC(Br)c1ccccc1` (stereo not given), the result was inactive.

Take `O=[N+]([O-])c1ccc(Cl)c([N+](=O)[O-])c1`: the compound was classed as inactive.

Turning to `CCC(C)(C#N)N=NC(C)(C#N)CC` (stereo not given), the result was inactive.

Regarding `CC(C)(C1CCC(O)CC1)C1CCC(O)CC1` (stereo not given), the call was inactive.

Regarding `C=CC(=O)NC(C)(C)CC(C)=O`, the result was inactive.

As for `c1ccc2sc(SNC3CCCCC3)nc2c1`, the outcome was inactive.

On to `CCOC(=O)C(SP(=S)(OC)OC)c1ccccc1` (stereo not given), for which the result was inactive.

Take `c1csc(-c2ccc(-c3cccs3)s2)c1`: the compound was called inactive.

The values above are taken from PubChem BioAssay (EPA / NIEHS).
